C2C12 statin – suppression of simvastatin myotoxicity; rescue of ATP level, % at 7.49 µM; 330,000 compounds, 0.78% hits; AID 602340; C2C12 myotubes + simvastatin, ATP luminescence, 48 h; scaled: DMSO 0, geranylgeraniol control 100;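 active means mean ATP rescue above about 67%, or every replicate alone reaching that limit, limit read from the data, passing the limit was not always enough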;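 further: myotubes were challenged with 10 µM simvastatin during compound exposure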
esBAF inh – inhibitors of esBAF chromatin remodeling in mouse ES cells; 350,000 compounds, 2% hits; Bmi1-luciferase knock-in reporter, 24 h; 100% = twice the neutral-well signal; reporter increase, % at 12.5 µM; in the data active means activation above about 40%;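 further: a rise in the Bmi1 reporter signal indicates esBAF inhibition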
Wnt act – Wnt/beta-catenin pathway activation. Wnt/beta-catenin reporter cell assay, activator, plate reader. activation, % at 9.35 µM. 300,000 compounds, 1.2% hits. AID 743398; in the data active means activation above about 30%, passing the limit was not always enough
GAA850 FXN act – frataxin GAA850 promoter activation. AID 540364. 360,000 compounds, 0.56% hits. HEK293 lucGAA850 FXN promoter luciferase reporter, 24 h; percent of 10 µM SAHA response. activation, % at 6 µM;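 active means activation above the average of all compounds screened plus 3 SD, cutoff fixed separately per campaign, cut at about 7.5% in these data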
MITF TRPM1 HTS – MITF TRPM1 promoter activation in melanoma cells; SK-MEL-5 TRPM1-promoter luciferase, 24 h; % of positive control, neutral wells = 0; activation, % at 12.5 µM; 300,000 compounds, 0.75% hits;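 active means mean activation of at least 80% with every replicate also reaching 80%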
A number is an active result; - = inactive; ? = inconclusive; . = not tested or not shown; ! = repeats disagree. Rows were chosen to be rich in hits. Some 3.3% of all compounds tested hit in one or more screens of this group.

SMILES	C2C12 statin	esBAF inh	Wnt act	GAA850 FXN act	MITF TRPM1 HTS
COc1ccc(S(=O)(=O)N(C)C[C@H]2OCCCC[C@H](C)Oc3ccc(NC(=O)c4ccccc4)cc3C(=O)N([C@H](C)CO)C[C@H]2C)cc1	.	-	.	.	.
O=C(c1ccccc1)n1c2ccccc2c(=O)n1-c1ccccc1CCl	-	87	.	.	.
Cc1cccc(Nc2nc(-c3ccc(F)c(C)c3)cs2)n1	-	58	46	-	-
CC(=O)c1cc(C#N)c(Oc2ccc(Cl)cc2Cl)nc1C	166.6	-	.	-	-
C[C@H](NC(=O)C[C@@H]1CC[C@@H](NC(=O)C2CCOCC2)[C@@H](CO)O1)c1ccccc1	-	-	.	.	.
O=C1CCn2nc(-c3ccc(Cl)cc3)cc2N1	-	48	-	-	-
COc1ccccc1OCCNC(=O)c1ccc(Br)cc1	-	56.0	-	-	-
COc1ccc(-c2nc(CS(=O)CC(=O)NC3CCC(C)CC3)c(C)o2)cc1OC (stereo not given)	-	77	-	-	-
CO[C@@H]1CN(C)C(=O)c2ccc(NC(=O)Nc3ccccc3F)cc2OC[C@H](C)N(C(C)=O)C[C@H]1C	-	-	.	.	.
Cc1nnc(SCc2ccc(F)cc2Cl)s1	-	50	.	-	-
Cc1ccc(N2CC(C(=O)Nc3ccc4c(c3)OCCO4)CC2=O)cc1 (stereo not given)	-	-	30	-	-
CC(C)NC(=O)N1CCCCN2[C@H](CO)[C@@H](c3ccc(C#Cc4ccccc4F)cc3)[C@H]2C1	-	-	.	.	.
O=C(/C=C/c1cccc(F)c1)c1ccc(N2CCOCC2)cc1	-	-	-	-	-
C[C@@H]1CN([C@H](C)CO)C(=O)c2cc(NS(=O)(=O)c3ccc(Cl)cc3)ccc2O[C@@H](C)CCCCO[C@H]1CN(C)S(=O)(=O)c1ccc(F)cc1	.	-	.	.	.
CCCC(=O)c1ccc(N2CCCCCC2)c(F)c1	-	52.0	-	-	.
Cn1cccc1-c1cc(C(=O)N/N=C/c2ccccc2Cl)[nH]n1	-	55	-	-	86
O=C(NCC[C@H]1CC[C@H](NS(=O)(=O)Cc2ccccc2)[C@H](CO)O1)C1CC1	-	-	.	.	.
O=C(c1cccnc1)N1C[C@@H]2[C@H](c3ccccc31)[C@H](CO)N2C(=O)C1CCCC1	-	-	.	.	.
Cc1ccc(CSc2nnc3nc(C)cc(C)n23)cc1	139	-	.	-	-
C[C@@H]1CN([C@H](C)CO)C(=O)c2cc(NS(C)(=O)=O)ccc2O[C@@H](C)CCCCO[C@H]1CN(C)Cc1ccc(C(F)(F)F)cc1	.	-	.	.	.
COc1cc2ccccc2cc1C(=O)NC1CCCCC1	-	45	-	-	-
O=C(O)c1ccc(/C=C/c2ccc3cccc(O)c3n2)cc1	-	104	-	-	?
Cc1nnc(SCc2cccc(CSc3nnc(C)s3)c2)s1	.	?	-	-	-
CC1=C(N2CCOCC2)CCC1=O	-	-	-	-	-
O=c1[nH]c2ccc(NCc3ccc(F)cc3)cc2[nH]1	-	-	-	-	.
SMILES	C2C12 statin	esBAF inh	Wnt act	GAA850 FXN act	MITF TRPM1 HTS
O=c1[nH]cnc2scc(-c3ccc(-c4ccccc4)cc3)c12	.	-	.	-	.
Cc1ccc(C(=O)N/C(N)=N/c2nc3ccccc3o2)cc1	-	43	.	-	-
CC(=O)Nc1ccc(NC(=O)C(C)OC(=O)/C(C#N)=C/c2ccc(N(C)C)cc2)cc1 (stereo not given)	-	66	-	-	81
COc1ccc(/C=C(\NC(=O)c2ccc(OC)cc2)C(=O)Nc2cccc(C(=O)O)c2)cc1	-	46.1	-	-	-
Cc1ccc(-n2[nH]c(C)c(/C=C3/C=Nc4ccccc43)c2=O)cc1C	-	54	-	-	-
COc1ccccc1-c1ccc([C@H]2[C@H]3CN(Cc4ccncc4)CCCCN3[C@H]2CO)cc1	-	-	.	.	.
O=C(Nc1ccc(Br)cc1F)c1ccc2nsnc2c1	-	?	-	-	128.5
CC(C)=CCc1c(O)cc2c(=O)c3ccc(O)cc3oc2c1O	-	59	-	-	.
Cc1cccc(-n2ncc3c(N(C)Cc4ccccc4)ncnc32)c1	-	53	?	-	-
CCOC(=O)c1c(Nc2ccc(OC)cc2)n[nH]c1C	.	.	34	.	.
O=C(Nc1nc(-c2cccs2)cs1)C1=COCCO1	.	.	-	-	-
O=C(C1CC1)N1[C@H](CO)[C@@H]2c3ccccc3N(S(=O)(=O)c3ccc(F)cc3)C[C@@H]21	-	-	.	.	.
Oc1ccc(-c2csc(Nc3cccc4ccccc34)n2)cc1O	-	-	-	-	.
CO[C@@H]1CN(C)C(=O)c2cc(NC(C)=O)ccc2OC[C@@H](C)N(CCc2ccccc2)C[C@@H]1C	-	-	.	.	.
O=C(C#Cc1ccccc1)c1ccc([N+](=O)[O-])cc1	.	.	?	13	-
C[C@@H]1CN([C@H](C)CO)C(=O)c2cc(C#CC3CCCCC3)cnc2O[C@@H]1CN(C)S(C)(=O)=O	-	-	.	.	.
COc1ccc(S(=O)(=O)N[C@@H]2C=C[C@@H](CC(=O)N3CCN(c4ccccc4)CC3)O[C@H]2CO)cc1	-	-	.	.	.
CCC(=O)Nc1ccc2c(c1)C(=O)N(C)[C@H]1CC[C@H](CC(=O)Nc3ccc(OC)cc3)O[C@@H]1CO2	-	-	.	.	.
O=C(Nc1ccc(Cl)cc1)N[C@@H]1CC[C@H](CCn2cc(Cc3ccccc3)nn2)O[C@H]1CO	-	-	.	.	.
C[C@H]1CN([C@@H](C)CO)C(=O)Cc2cc(NS(=O)(=O)c3ccc(F)cc3)ccc2O[C@@H]1CN(C)Cc1ccc(C(=O)O)cc1	-	-	.	.	.
Cc1ccc(Cl)cc1NC(=O)Cn1cccc1	81	-	-	-	-
COc1ccc(C2CC(c3ccccc3)=NN2C(=O)COC(=O)CNC(=O)c2ccccc2)cc1 (stereo not given)	-	-	-	-	-
COc1ccccc1S(=O)(=O)N[C@H]1CC[C@H](CCNC(=O)C2CC2)O[C@@H]1CO	-	-	.	.	.
O=C(NC1CCCCC1)c1cc(-c2ccc(F)cc2)on1	-	59	-	-	.
COc1cccc(NC(=O)c2cccc(C)c2[N+](=O)[O-])c1	.	.	33.4	-	-
SMILES	C2C12 statin	esBAF inh	Wnt act	GAA850 FXN act	MITF TRPM1 HTS
CC1Cc2cc(S(=O)(=O)NCCC(=O)NCc3ccc(F)cc3)ccc2N1C(=O)C1CC1 (stereo not given)	-	-	-	-	-
O=c1c2ccccc2oc2ccc(-c3ccc4[nH]ccc4c3)cc12	-	-	-	-	113
CCN1CCN(c2ncnc3c2cnn3-c2ccccc2)CC1	.	-	-	-	87
CCC(=O)Nc1ccc2oc(-c3ccccc3Br)nc2c1	-	59	.	-	130
CC1(C(=O)NS(=O)(=O)c2cccc(C#N)c2)CCN1C(=O)C1CCCCC1 (stereo not given)	-	-	35	-	.
Cc1noc(C)c1NC(=O)Nc1cccc2c1O[C@H](CN(C)CC1CCCCC1)[C@@H](C)CN([C@H](C)CO)C2=O	-	-	.	.	.
